High-throughput results as filed in PubChem.
Vaccinia mCherry: inhibitors of vaccinia virus infection (mCherry reporter signal) | Vaccinia virus mCherry reporter infection, fluorescence | 0.63% of 310,000 active | Potency, µM (series often up to 36.5 µM), hits mostly inhibitors; calls by dose curve; tested in A549 cells; further: nearly all actives have a fitted effect of over 35% in size
HCMV inh: inhibitors of human cytomegalovirus. HFF cells, HCMV-luciferase reporter, 72 h; stronger effect = lower value. activity change, negative = inhibition, % at 57.5 µM. 4.5% of 410,000 active. AID 1259415; in the data active means activity change below about -60%; inconclusive means no clear call, values can overlap the other calls; inactive means above about -39%
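Luciferase read-out from HCMV-luciferase-infected HFFs (MOI 1 PFU/cell) 72 h post infection at 37C; compounds added after 16 h cell attachment; activity normalized between buffer-only basal and Salinomycin (10uM) inhibitor controls.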
VACV Venus inh: inhibitors of vaccinia virus (Venus reporter) | 0.46% of 330,000 active | Potency, µM (highest dose often 36.5 µM), usual class: inhibitors | Vaccinia virus Venus reporter expression, fluorescence; calls by dose curve; tested in A549 cells; further: nearly all actives have a fitted effect of over 30% in size
FMDV antiviral: foot and mouth disease virus antiviral activity | 1.2% of 410,000 active | FMDV antiviral cell-based qHTS | Potency, µM (top dose mostly 57.9 µM), usual class: inhibitors | AID 1159524; calls by dose curve; tested in HEK293T cells; further: read-out not given here; nearly all actives have a fitted effect of over 45% in size
HCV inh: HCV inhibition. Huh7.5.1 HCVcc-Cre infection, luciferase reporter, 44 h. Potency, µM (top dose mostly 41.8 µM), usual class: inhibitors. 3.4% of 340,000 active; active means well fitted inhibition curve with a large enough effect; inconclusive means small, poorly fitted or top-dose-only effect, or another doubt; inactive means no such curve, though single readings can be large or run the other way
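Luciferase read-out (15 sec integration) after a 15 min room-temperature substrate step quantifies HCVcc-Cre infection. Cells, 1,000 per well, had compound added 4 h post-plating, then virus at ~0.5 moi, and were cultured 44 h.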
Hits are given with their value; i = inactive; ? = inconclusive; nt = not tested or not shown; [ ] = dose if it differs, or a comment. An excerpt weighted towards active compounds, which were near 7.3% of everything screened.

SMILES	Vaccinia mCherry	HCMV inh	VACV Venus inh	FMDV antiviral	HCV inh
O=C(c1ccc2c(c1)N(Cc1cccc(Cl)c1)C(=O)c1ccccc1S2(=O)=O)N1CCCCC1	i	-73	i	i	nt
O=C(Nc1ccc(S(=O)(=O)Nc2cnc3ccccc3n2)cc1)c1ccc(F)cc1	i	i	i	i	i
Cc1cc(/C=C\c2ccc3cc(N(C)C)ccc3[n+]2C)c(C)n1-c1ccccc1	i	nt	i	20µM	1µM
O=C(C1CCN(c2ncnc3c2nc2n3CCCCC2)CC1)N1CCN(c2ccc(F)cc2)CC1	i	i	i	32µM	i
COc1cc(CNCCN2CCOCC2)ccc1OCc1ccc(Cl)cc1	nt	i	i	i	7.1µM
CN(CC(=O)Nc1ccc(Cl)cc1)C(=O)c1sccc1-c1ccccc1	nt	i	nt	?	13µM
CC1=CC(O)C(O)C2(C)C1CC1OC(=O)C(O)C3C(C)C(O)C4(O)OCC13C42 (configuration not stated)	?	nt	7.94µM	i	i
CCCCN(CCCN)c1ccc(Br)cn1	i	nt	i	nt	nt
Cc1cc(C)n(C(C)CC(=O)Nc2cccc(C#N)c2)n1 (configuration not stated)	i	i	i	i	nt
COc1ccc(C)cc1NC(C)C(=O)c1c[nH]c2ccccc12 (configuration not stated)	i	nt	i	nt	nt
Nc1cc([N+](=O)[O-])cc2oc(-c3ccccc3)cc12	nt	i	nt	i	10µM
O=C(c1ccc2c(c1)N(Cc1ccc(Cl)cc1)C(=O)c1ccccc1S2(=O)=O)N1CCN(Cc2ccccc2)CC1	i	i	i	i	nt
Cc1nn(C(=O)c2ccco2)c(C)c1Sc1ccc([N+](=O)[O-])cc1	i	i	i	?	i
O=c1oc2ccccc2c(N2CCCC2)c1CN1CCCC1	i	i	i	nt	i
COc1cccc(CNCCc2c[nH]c3ccccc23)c1OCc1ccccc1	i	?	?	i	10µM
CC1CCC(C(C)C)C(P(=O)(c2ccccc2)c2ccccc2)C1 (configuration not stated)	nt	nt	nt	i	nt
O=C(O)c1cc(Cl)c(Cl)cc1C(=O)NCc1ccco1	i	i	i	i	i
N#Cc1ccc(OCC(=O)N2CCCC2=O)cc1	nt	i	nt	i	i
Cc1ccc(C(=O)OCC(=O)N2c3ccccc3NC(=O)C2(C)C)cc1S(=O)(=O)N1CCCCC1	i	i	i	i	?
O=C(Cn1c(SCc2cccc(F)c2)nc2cccnc21)Nc1ccc(F)c(Cl)c1	i	-73	i	i	nt
C=C(c1ccccc1)c1ccccc1N	i	i	i	i	i
COc1ccc(Br)cc1CC1C(=O)Nc2ccccc21 (configuration not stated)	i	-74.0	?	?	nt
O=C(/C=C/c1ccc(OCc2ccccc2)c(OCc2ccccc2)c1)c1cccnc1	i	i	i	?	?
CCN(CC)C(=O)CSc1ncnc2sc(-c3ccccc3)cc12	nt	i	nt	i	13µM
CN(C)Cc1c(-c2ccc(Cl)cc2)nc2ccccn12	i	i	i	i	i
SMILES	Vaccinia mCherry	HCMV inh	VACV Venus inh	FMDV antiviral	HCV inh
CC(C)=CCC/C(C)=C/CC/C(C)=C/CCC1(C)CCc2cc(O)ccc2O1 (configuration not stated)	i	nt	i	nt	nt
N=c1ccn(Cc2ccc(Cl)c(Cl)c2)cc1	nt	-97.1	?	?	3.55µM
Cc1cccc(N2C(=O)CC(Sc3nccc(C)n3)C2=O)c1 (configuration not stated)	i	-98	i	i	i
COc1cc(N/N=C(\C)c2ccc(O)c(C)c2)nc(-c2ccccc2)n1	?	-90.3	i	i	?
CC1CCN(S(=O)(=O)c2c[nH]c(=O)[nH]c2=O)CC1	i	i	i	i	10µM
COc1cccc(CNC(=O)c2cnn(-c3ncc4c(n3)-c3ccccc3CCC4)c2C)c1OC	i	nt	i	i	nt
Cc1cc(C)cc(-n2c(SCC(N)=O)nc3c([nH]c4ccccc43)c2=O)c1	i	-71	i	i	nt
CN1CCN(c2ncnc3c2cnn3C)CC1	nt	i	nt	i	i
COc1ccc(/C=C2\N=C(SC)N(c3ccccc3OC)C2=O)cc1	nt	-96	nt	?	?
O=C(/C=C/c1ccc(F)cc1)NCc1cccs1	i	i	i	i	i
O=c1[nH]c(NC2CCCCC2)c([N+](=O)[O-])c(=O)[nH]1	i	i	i	i	i
CSc1ccc(/C=C/C(=O)c2ccc(O)cc2)cc1	11µM	i	?	i	i
